Measured values as given in PubChem BioAssay AID1347426 (Functional Genomics Laboratory (NCATS/FGL), 2020).
The campaign covered roughly 31,000 sequences. About 1,400 (4.5%) were called active.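 The calls were made as follows: active = median seed-adjusted z-score above 1 or below -1; inactive = the rest.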 The sample as a whole holds a higher share of actives than the screen did.

Assay: Novel Modifiers of Survival Motor Neuron (SMN) Protein: Gene Identification via Genome-wide siRNA Screen;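 also: luminescence tracks full-length SMN protein made from the SMN2 reporter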
Conditions: HEK293T SMN2-luciferase reporter, siRNA knockdown, 72 h; actives lie on both sides
Outline: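 Each of three siRNAs per gene is reverse-transfected (1 pmol) into reporter HEK293T cells whose luciferase output tracks SMN protein level. After 72 h culture, ONE-Glo luminescence is control-normalized, log10-transformed and MAD-standardized; Common Seed Analysis deprioritizes seed-driven hits.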

Sequence | median seed-adjusted z-score
CGUGUUUAUAAUUACCGAATT against MED14 | -3.22 (active)
CAAAUCCUGUCUAACAAAATT against MYH7 | 0.659 (inactive)
GCAGUACACGAGAAAGUCATT against 1-Sep | 0.0103 (inactive)
GACACGAUUCUUUACCAAATT against CHEK1 | -5.1 (active)
GGAGAUACCUGGUCUCUUUTT against ADAM21 | 0 (inactive)
GCCCGACUCUCUAAUGGAATT against PRKD3 | -0.906 (inactive)
CAGACUCUCCGAUCUCUGATT against NRIP3 | -0.699 (inactive)
GGACAAGAAGCAAAUGACATT against OLIG2 | 0.00944 (inactive)
GGCACAUGGUUAACCUGGATT against GPX4 | -1.18 (active)
GGAUGAGAAGAGACGUAGATT against DNMT1 | 0.185 (inactive)
GAAGCAGAGGACAACAUGATT against SNRPD3 | -2.69 (active)
CCAGGUGUAUUCAAUGGAATT against FMO3 | -0.0769 (inactive)
AGAUCUACCCAGACCCGGATT against TRAF4 | -1.16 (active)
GGAGACCUGCGAUUACUUUTT against BARX2 | -0.206 (inactive)
GGUUCUAUAGCAGACAAUATT against LOC81691 | -0.285 (inactive)
CCGCGAAGAUGUUAGCAUUTT against PRSS12 | 0.119 (inactive)
AGACAGUGUGGGUCCUGGATT against CD300E | 0.337 (inactive)
CUUUCACACUCGACACUGATT against HOXA2 | 0.335 (inactive)
GCACAGAUGAAGCCCGCUUTT against ARL11 | 1 (active)
CGCGUUCUUCGAUAUGGUATT against PCDHGB6 | 0.34 (inactive)
GGCUCAUUUUCGCCCUGUATT against CHP2 | 0.364 (inactive)
AAUUGAGGAAUACAAAAGATT against PAX3 | 0.0223 (inactive)

Sequence | median seed-adjusted z-score
GGAAUACCAUGAGCUGUUATT against OSBP | 0.256 (inactive)
CGCUCUCUUCACUUACGAATT against MYO10 | 0.8 (inactive)
GAAUGUCAUCCGUAUUUCATT against AKR1C3 | -0.00538 (inactive)
GCCUAUUAUGGAGAAAAGATT against HES1 | -0.262 (inactive)
GGACGACUCUGAUCUGGAUTT against DYNC1I1 | -0.716 (inactive)
CCUGGAAACUACAAGCCCATT against SIRT3 | -0.341 (inactive)
CAGUUCAAGUGACCAUUGATT against CD300LF | -0.264 (inactive)
CCAAGGAGUCGUCUACUUUTT against B3GAT3 | -0.00603 (inactive)
AGAAUCGUGUGGAAAAAGATT against PARK7 | -0.357 (inactive)
GGAUGUCACUGUUUCUGGATT against CLIC6 | -0.00828 (inactive)
GCAGCUACAGGUCAUCUCATT against DGAT2 | 0.195 (inactive)
CACGGUAUCUCAACCGGAATT against HGS | 1.16 (active)
GGAGUGAAGACUUCGAGAATT against KCNN2 | -0.0251 (inactive)
ACUAGCCUGUGGAGCAAGATT against HBE1 | -0.425 (inactive)
CCUCUAACCUUAGAUGAAATT against GTF2E2 | -1.32 (active)
CCACUGCAACUGUAAUUCUTT against PROCA1 | -0.502 (inactive)
CACCCACACCGGAUUGAAATT against BAG5 | -0.0153 (inactive)
CCCUGAACAUACCUACUGATT against BRS3 | 0.224 (inactive)
GGACAAGAAUUUUGCCUUUTT against U2AF2 | 2.14 (active)
CAGCCCAAGUGUCGCCUUATT against PAX9 | -1.16 (active)
GAAUGUUAGUAGACGGGUUTT against IKZF5 | 0.399 (inactive)
CAAAUUGCCUCGUCAAAGATT against DNTT | 0.316 (inactive)

Sequence | median seed-adjusted z-score
AGCCCUCUUCUGACACUAATT against SERPINH1 | 0.186 (inactive)
CCUCGUUUGACAUCCACUATT against CTSD | -0.282 (inactive)
GCAUCGCUGUUACCCAUCUTT against CCRN4L | -0.572 (inactive)
GGGCCGUGCUGAUUGAGAATT against GPX2 | -0.21 (inactive)
GACCAGAUCUUUAAUCUCATT against RGS10 | 0.304 (inactive)
GGAACAUUCCGACCUACAATT against PTDSS2 | 0.0941 (inactive)
GCCUUAAGGUAUUCGUGUATT against EXTL1 | 0 (inactive)
GGAUGCUUCUGAAUAGAAATT against BIRC7 | -1.44 (active)
GCAAGUACCUGAGAACGGATT against APOB | -0.0862 (inactive)
CAGUGACUAUGAGAGUGUATT against SCARB2 | -0.244 (inactive)
CCUGGAUCCAAAUAGCGAATT against SMARCA2 | -0.458 (inactive)
UGGACAUUCUUGCACCCAATT against CHTF18 | 0.371 (inactive)
GGAACGCAGUCGGAUCUCATT against RHOU | -1.44 (active)
GGUCCUAAGUUUGAAGUCATT against FRMPD2 | -0.329 (inactive)
GAAUUCGACCAGUAUUUGATT against SOX7 | -0.387 (inactive)
CCAACUGUGUGGCAGAACGTT against FKBP9L | 0.666 (inactive)
GGAUCGGUAUGUAGCAAUATT against HTR2C | -0.115 (inactive)
AAGUUCCUAUCGGUCGUAUTT against HBZ | -0.0054 (inactive)
GUAUAAUCCUCAGAGCAAATT against CXXC1 | -0.841 (inactive)
GUAGGACUCUCAUUCGGGATT against CCND1 | -0.912 (inactive)
ACGCAGAUUUCUACAGAAATT against COX6C | -0.0449 (inactive)
GAAACCUGCUGAUCUACGATT against CREB3L2 | -0.192 (inactive)

Sequence | median seed-adjusted z-score
CAUUCGGAGAAGUCGCAAATT against DDX59 | -0.859 (inactive)
ACGCUGUCCUGGUUCUUCATT against DGAT2L3 | 0.247 (inactive)
GGAUGUUCACAACCGAAUUTT against CTNNB1 | 0.0802 (inactive)
GCAUCCUACCCGUUCCAUATT against MSX2 | -0.406 (inactive)
GGACAUCUGGGUGAAGUUUTT against SNRPF | -2.66 (active)
GCGUGAAUGAGGUGGAUUATT against ETNK2 | -0.74 (inactive)
CGACAAUAUUCCUUGAUGATT against CTGLF1 | 0.0231 (inactive)
GGGCCGCUUUAGAAAGGUATT against SNX1 | 0.0261 (inactive)
GGACGACCACGGCUACAUUTT against CRYAA | -1.03 (active)
GGCGAGAAGAGCAACGUAATT against DDX46 | -1.24 (active)
CCAGAAGCGAAUCACCACATT against POLR2F | -3.52 (active)
GGUCAACUCUCUACUGAUATT against ARHGAP29 | -0.0483 (inactive)
ACAUGUGGGUGACGGUUUUTT against SRM | 0 (inactive)
CAAUAUGCCUUUCUCUACATT against DNASE1L3 | 0.0678 (inactive)
GCUCCAUCAUCGUUGCAUUTT against SYPL2 | 0.233 (inactive)
GAGUCCUAUUACCAGCUCATT against SRM | 0 (inactive)
GCAUGUACCAGGUUCAGUATT against LRFN1 | 0.605 (inactive)
CAUUCGCCGUUACCUGCCATT against POLR2F | -3.52 (active)
GGAAGGAAUUCAACCGGAUTT against ZNF366 | 0.585 (inactive)
GCUCGUAAGUUGGUGAUCATT against TPM3 | 0.111 (inactive)
GGCUGUUCGAGUCCUGAAATT against FMO1 | 0.323 (inactive)
GAUGACUACUUAGCUCUAATT against FLJ90650 | 0.427 (inactive)

Sequence | median seed-adjusted z-score
GCCUAUUAUGGACAACAAUTT against IKZF2 | 0.514 (inactive)
GGGAUUGAGUUAAAACUAUTT against SOX7 | -0.387 (inactive)
CGAAAGGAGUCUUCACCAATT against PRDX6 | -0.0302 (inactive)
AUAUAACUGCUGAUCUAGATT against SPCS3 | 0.417 (inactive)
GAAUCACCAUUUAAGUGCATT against PDE1C | 0.157 (inactive)
CGGUAAAUGUCACUCGUGATT against PRKG1 | 0 (inactive)
AACCCUUUGUGGAACACCATT against PSMB4 | -0.16 (inactive)
GGCCGUUACUUACCAGAGUTT against UROD | 1.11 (active)
GGGUCUCAGAAGACGUGUATT against CRAT | -1.42 (active)
GCCUGGUUAUAUAACCGGATT against EP300 | -0.2 (inactive)
GUGCUACAAUUGUACAGUATT against CREM | -2.37 (active)
GAGGUUCCCUAAUUUCCAATT against HIF1AN | -0.0315 (inactive)
GGAAUUCCAGUAACGAUGATT against RNF149 | -0.17 (inactive)
CCGUUGCUAUGAACAAGUUTT against B4GALT3 | -0.138 (inactive)
GCAUCAUCCAGAACACGGATT against ARHGEF18 | 0.586 (inactive)
ACCUGACCGUGUCGCUAUATT against DHRSX | -0.686 (inactive)
UCAACUGCCCAUACACUUATT against LOC647743 | -0.203 (inactive)
GCCCGAUGCUUUCCACAUUTT against SLC5A9 | 0.15 (inactive)
GCAUUGGUGUAUGGAAUUATT against SLC6A15 | 0.0939 (inactive)
GAACAUUGGUUCUUAGAGATT against MKRN2 | 0 (inactive)
